Data taken from PubChem BioAssay AID686978 (National Center for Advancing Translational Sciences (NCATS), 2013).
The whole screen tested about 420,000 compounds, of which about 64,000 (15%) were called active. Not shown: some 27% with an inconclusive outcome. The call rests on the fitted dose curve; in most records, active means well fitted inhibition curve with a large enough effect; inconclusive means small, poorly fitted or top-dose-only effect; inactive means flat fitted curve, though single readings scatter. The list is a sample of the results.

Assay: qHTS for Inhibitors of human tyrosyl-DNA phosphodiesterase 1 (TDP1): qHTS in cells in absence of CPT; further: nearly all actives have a fitted effect of over 55% in size
Conditions: DT40 Tdp1-/- hTDP1 cells, no CPT, ATP luminescence, 48 h; activity change, negative = growth inhibition: at 46.2 µM (top of the series)
How it was run: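 No-CPT arm: Tdp1-/-;hTDP1 DT40 cells (400/well) plus compounds, incubated ≥48 hr at 37 °C. Readout CellTiter-Glo luminescence.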
On the % scale 0 is the no-effect control and ±100 the full control effect; potency means the concentration at half of the fitted maximal effect.

Structure (SMILES) | activity change, negative = growth inhibition | Potency
COC(=O)c1cc(NC(=O)C2C3C=CC(C3)C2C(=O)O)cc(C(=O)OC)c1 (stereo not drawn) | 3.17% (inactive) | –
CCCN1CCc2nc(N3CCN(C)CC3)ncc2C1 | -13.9% (inactive) | –
Cn1cccc1C1(C(F)(F)F)NCCNC1=O (stereo not drawn) | 2.55% (inactive) | –
CCn1nnc(NC(=O)c2c(OC)cccc2OC)n1 | -3.98% (inactive) | –
CCOc1ccc(N(CC(=O)NC2CCCCCC2)S(=O)(=O)c2c(C)[nH]c(=O)[nH]c2=O)cc1 | 10.1% (inactive) | –
CC(C)CNS(=O)(=O)c1ccc(OCC(=O)Nc2ccc3c(c2)OCO3)c(Cl)c1 | 2.5% (inactive) | –
COc1ccc(-c2c(C#N)cnc(C)c2C)c(O)c1OC | -27.4% (inactive) | –
Cc1cc(NC(=O)CSc2nnc(-c3ccco3)n2N)no1 | -0.944% (inactive) | –
O=C(CN1C(=O)C2C3C=CC(C3)C2C1=O)NCC1COc2ccccc2O1 (stereo not drawn) | 2.38% (inactive) | –
CCS(=O)(=O)N1CCC(C(=O)N2CCN(c3ccccc3)CC2)CC1 | -3.39% (inactive) | –
O=C(Nc1ccc(N2C(=O)c3cccc4cccc(c34)C2=O)cc1)c1ccc(N2CCCCC2)c([N+](=O)[O-])c1 | – | 7.31 µM (active)
CC(C)(C)Oc1ncc(Br)c(OC(C)(C)C)n1 | -2.08% (inactive) | –
CCCS(=O)(=O)c1ncc(Cl)c(C(=O)Nc2scc(-c3ccccc3)c2C(=O)OCC)n1 | – | 3.66 µM (active)
CCCCN(C(=O)C1=NN(c2cc(C)ccc2C)C(=O)CC1)c1c(N)n(CCC)c(=O)[nH]c1=O | 21.6% (inactive) | –
CC1(C)CC(CNCCC(c2ccc(F)cc2)c2ccco2)CCO1 (stereo not drawn) | – | 14.6 µM (active)
CCCC(C)C(=O)OCC(=O)Nc1c(Br)cc(C)cc1Br (stereo not drawn) | 5.92% (inactive) | –
COc1ccc(CCNC(=O)Cc2ccc(C)cc2)cc1OC | -22% (inactive) | –
NS(=O)(=O)c1cccc(NC(=O)CN2CCCc3ccccc32)c1 | -2.52% (inactive) | –
COc1cccc(CNC(=O)c2n[nH]c3ccccc23)c1 | – | 16.4 µM (active)
COCCn1c(C)cc(C(=O)CN2c3cccc4cccc(c34)S2(=O)=O)c1C | -1.18% (inactive) | –
CC1(c2cccc(N)c2)OCCO1 | 1.06% (inactive) | –
O=c1[nH]snc1-c1c(Cl)cccc1Cl | 2.16% (inactive) | –
CCOC(=O)N1CCN(C(=O)c2cn(C)c3ccc(S(=O)(=O)N4CCCC4)cc3c2=O)CC1 | -3.52% (inactive) | –
O=C(Nc1ccc([N+](=O)[O-])cc1)c1cnn2c1NC(=C1CC1)C=C2C(F)F | -1.42% (inactive) | –
CCCC(=O)Nc1cc(OCC)c(NC(=O)NC2CCCCC2)cc1OCC | -4.1% (inactive) | –
O=C(O)c1ccccc1NC(=O)c1ccccc1-c1ccccc1C(=O)O | 11.1% (inactive) | –

Structure (SMILES) | activity change, negative = growth inhibition | Potency
O=S(=O)(Nc1ccc(OC(F)(F)F)cc1)c1cccc2nonc12 | -26.6% (inactive) | –
CCCSc1nsc(N)n1 | -9.3% (inactive) | –
O=C(Cc1cccs1)Nc1nnc(SCc2ccc(F)cc2)s1 | -8.66% (inactive) | –
O=S(O)CNc1ccc(S(=O)(=O)c2ccc(NCS(=O)O)cc2)cc1 | -10.2% (inactive) | –
CCOC(=O)C1(Cc2cccc(OC)c2)CCN(Cc2csc(C(C)=O)c2)CC1 | – | 13 µM (active)
O=C(OC(C(=O)NC1CCCC1)c1ccc(F)cc1)c1ccno1 (stereo not drawn) | -10.5% (inactive) | –
Cc1cccc(N=C2NC(=O)CS2)c1C | 3.53% (inactive) | –
Cc1ccc(S(=O)(=O)NCCc2nnc3ccc(SCc4cccnc4)nn23)cc1 | -1.62% (inactive) | –
O=C(CCN1C(=O)c2ccccc2C1=O)Nc1cccc(F)c1 | 17.3% (inactive) | –
COc1ccc(C(=O)NC(=S)NNC(=O)CCc2ccccc2)cc1 | – | 6.51 µM (active)
Cc1ccc(C(=O)Nc2ccccc2-c2ccccc2)cc1S(=O)(=O)Nc1ccccc1 | – | 14.6 µM (active)
Cc1cc(C)c(C#N)c(SCC(=O)Nc2ccccc2)n1 | -16.2% (inactive) | –
CC(C)CCn1c(=O)c2c(nc3n2CCCN3Cc2ccccc2)n(C)c1=O | – | 20.6 µM (active)
Cc1ccc(C(=O)NC(=S)NCCN2CCOCC2)cc1 | -6.71% (inactive) | –
Cc1ccc(C(=O)Nc2nc(-c3ccccc3)ns2)cc1 | -25.5% (inactive) | –
CCN1CCN(Cc2c(O)ccc3c(=O)c(-c4ccc(OC)c(OC)c4)c(C(F)(F)F)oc23)CC1 | -17.6% (inactive) | –
COc1ccccc1-c1nnc(-c2ccc(F)cc2)o1 | -26.4% (inactive) | –
COc1cc(OC)c(/C=N/NC(=O)c2ccc([N+](=O)[O-])cc2)cc1Br | -16.1% (inactive) | –
C=CCNC(=O)c1ccc2nc(-c3ccco3)c(-c3ccco3)nc2c1 | – | 11.2 µM (active)
Cc1ccc(SCC(=O)N2CCN(c3ccc(F)cc3)CC2)cc1 | -28% (inactive) | –
COc1ccccc1Cc1c(-c2ccc(Cl)cc2)nc2c3ccccc3ccn12 | – | 20.6 µM (active)
Cc1ccccc1OCCOc1ccc([N+](=O)[O-])cc1/C=N/n1cnnc1 | – | 1.46 µM (active)
CC(C)c1cc(C(=O)O)on1 | 8.31% (inactive) | –
COc1ccc(C2CC(=O)Oc3ccc(C(C)(C)C)cc32)cc1 (stereo not drawn) | 4.46% (inactive) | –
Cc1nnc(SCC(=O)NCc2cccs2)[nH]c1=O | 10.3% (inactive) | –
Cc1ccc(NC(=O)Cn2sc3ccccc3c2=O)cc1 | – | 4.61 µM (active)

Structure (SMILES) | activity change, negative = growth inhibition | Potency
CC(C)CCNC(=O)c1cccnc1Sc1ccccc1 | -12.3% (inactive) | –
CC(C)C(=O)Nc1ccc2c3c(cccc13)CC2 | -15.8% (inactive) | –
O=[N+]([O-])c1ccc(Oc2ccc(F)cc2Br)c2ccncc12 | – | 23.1 µM (active)
Cc1cc(N2C(=O)C(=O)/C(=C(/O)c3ccccc3)C2c2cccc(Br)c2)no1 (stereo not drawn) | -12.7% (inactive) | –
COc1ccc(C)cc1NC(=O)CSc1cccc[n+]1[O-] | -5.31% (inactive) | –
O=C(NCc1ccc(F)cc1)c1cc(C2CCCCN2C(=O)c2ccccn2)on1 (stereo not drawn) | – | 20.6 µM (active)
CC1=C/C(=N\OS(=O)(=O)c2ccccc2)C=CC1=O | – | 1 µM (active)
Cc1ccc(-c2nc(C)sc2CC(=O)O)cc1 | 0.642% (inactive) | –
Cc1cc(OCC(=O)NCC(O)c2ccccc2)c2c(C)c(C)c(=O)oc2c1 (stereo not drawn) | -21.4% (inactive) | –
CC(=O)Nc1nc(C)c(-c2csc(Nc3ccc(S(N)(=O)=O)cc3)n2)s1 | -28.2% (inactive) | –
O=C(CNC(=O)c1ccc(F)cc1)c1ccccc1 | -19.7% (inactive) | –
Cc1ccc(S(=O)(=O)NCCC(=O)NNC(=O)C2COc3ccccc3O2)cc1 (stereo not drawn) | -20.6% (inactive) | –
CCCCC(CC)CNC(=O)C1CCN(S(=O)(=O)c2cccc3nsnc23)CC1 (stereo not drawn) | -26.8% (inactive) | –
COc1ccc(C(=O)NCC2CCCO2)cc1S(=O)(=O)NCc1ccc(Cl)cc1 (stereo not drawn) | -20.6% (inactive) | –
COc1ccc(S(=O)(=O)NC(C)C(=O)Nc2cccc([N+](=O)[O-])c2)cc1 (stereo not drawn) | -25.6% (inactive) | –
CCSCc1nc(N)nc(NCCc2ccccc2)n1 | -4.87% (inactive) | –
CCSc1sc(CC)cc1C=O | -5.26% (inactive) | –
CC(=O)N(O)CCCCCNC(=O)CCC(=O)N(O)CCCCCNC(=O)CCC(=O)N(O)CCCCCNC(=O)CCC(=O)O | -5.15% (inactive) | –
CCC(=O)N1CCCC1(C)C(=O)Nc1ccc2c(c1)CCN2C(C)=O (stereo not drawn) | -2.32% (inactive) | –
CCOC(=O)C1CCN(c2ncnc3c2c(-c2ccccc2)cn3-c2ccc(C)cc2)CC1 | – | 18.4 µM (active)
CCOc1ccc(C2=CC(c3ccccc3)n3ncnc3N2)cc1 (stereo not drawn) | -26.4% (inactive) | –
CCC(C)(C)C1CCC(=NNC(=O)c2ccc(Br)o2)CC1 (stereo not drawn) | -31.9% (inactive) | –
COc1cccc(NCCC(=O)c2cccc([N+](=O)[O-])c2)c1 | – | 14.6 µM (active)
Cc1cccc(CC(=O)N2CCN=C2SCc2ccc([N+](=O)[O-])cc2)c1 | – | 16.4 µM (active)
Cc1nc(CNS(=O)(=O)c2cc([N+](=O)[O-])ccc2C)cs1 | 13.9% (inactive) | –
Cc1ccc(C(=O)NC(C)c2ccccc2)cc1Br (stereo not drawn) | -22.9% (inactive) | –

Structure (SMILES) | activity change, negative = growth inhibition | Potency
CC/C(O)=N\S(=O)(=O)c1ccc(N=NN(C)C)cc1 | -6.75% (inactive) | –
CCCCn1c(N)c(N(CCOC)C(=O)c2cccc(OCc3ccccc3)c2)c(=O)[nH]c1=O | 1.24% (inactive) | –
COCCOC(=O)c1[nH]c2c(c1C)C(=O)CC(c1ccc(OC)cc1)C2 (stereo not drawn) | -13.2% (inactive) | –
CSCCC(C(=O)NC1=NCCS1)N1C(=O)c2ccccc2C1=O (stereo not drawn) | -1.2% (inactive) | –
Oc1ccc(-c2csc(Nc3cccnc3)n2)cc1 | – | 29.1 µM (active)
O=C(COC(=O)Cc1ccccc1F)NNC(=O)c1ccc(Cl)cc1 | -7.42% (inactive) | –
COc1cc(OC)c(OC)cc1/C=N/Nc1ncnc2c1[nH]c1ccc(C)cc12 | -26.5% (inactive) | –
O=C(NCc1ccc2c(c1)OCO2)c1ccc2c(c1)C(=O)N(CC1CCCO1)C2=O (stereo not drawn) | -27.4% (inactive) | –
CCCCc1ccc(S(N)(=O)=O)cc1 | 4.03% (inactive) | –
COc1ccc(/C(N)=N/OC(=O)CCCc2ccccc2)cc1 | -6.16% (inactive) | –
Cc1ccc(S(=O)(=O)c2c[nH]c3ccc(C)cc3c2=O)cc1 | -4.84% (inactive) | –
Cc1cc(NC(=O)CSc2nnc(Nc3ccccc3F)s2)no1 | 10.2% (inactive) | –
Nc1nc(Sc2ncccc2[N+](=O)[O-])n[nH]1 | -8.98% (inactive) | –
C[C@H](CO)N1C[C@H](C)[C@@H](CN(C)C(=O)C2CCCCC2)OCc2cnnn2CCCC1=O | -21.8% (inactive) | –
CCN(CC)C(=O)CSc1nnc(-c2ccc(S(=O)(=O)NCc3ccccc3Cl)cc2)o1 | -18.3% (inactive) | –
CN(C(=O)CSc1nc(C2CC2)nc2ccccc12)c1nc(-c2ccccc2)cs1 | – | 20.6 µM (active)
CC1(c2nnc(-c3ccncc3)o2)CC(c2cccnc2)=NO1 (stereo not drawn) | -1.46% (inactive) | –
COc1ccc(-n2c(SCC(=O)Nc3ccc(Cl)c(C)c3)nc3n[nH]c(C)c3c2=N)cc1 | – | 9.2 µM (active)
Cc1cc2c(=O)n(CC(=O)NCC(=O)Nc3ccc(C(C)C)cc3)cnc2s1 | 11.4% (inactive) | –
Fc1ccccc1OCCCCn1cncn1 | -6.12% (inactive) | –
CCCc1cc(=O)[nH]c2nnc(SCC(=O)Nc3nnc(SCC)s3)n12 | -29.2% (inactive) | –
COc1cc2c(cc1OC)CN(C(=O)c1cc(S(=O)(=O)N3CCCCC3)ccc1Cl)CC2 | – | 11.6 µM (active)
CCN1CCN(Cc2nc3c(c(=O)n(C)c(=O)n3C)n2CC(=O)c2ccccc2)CC1 | 1.2% (inactive) | –
COc1cccc2c(N/N=C/c3ccco3)cc(C)nc12 | 4.74% (inactive) | –
CSc1cc(C)[nH]c(=O)n1 | 17.6% (inactive) | –
